# Results published in the supplement of paper PMC11732987, “Enantioselective OTUD7B fragment discovery through chemoproteomics screening and high-throughput optimisation” (Communications Chemistry, 2025).
# Unmarked numbers belong to inactive results.
# Assays:
# Experiment in all cases: log2 ratio of Biotin-Ahx-Ub-VS probe labelling (fragment/DMSO); higher = less target engagement (more negative = stronger competition), active = hit call of the paper (q ≤ 0.05, log2 ratio ≤ -1)
# Conditions in all cases: compound concentration: 200 uM; treatment time: 3 h
# ALG13 = molecular target: T1, ALG13 (UniProt Q9NP73)
# T1 sequence (whole entry): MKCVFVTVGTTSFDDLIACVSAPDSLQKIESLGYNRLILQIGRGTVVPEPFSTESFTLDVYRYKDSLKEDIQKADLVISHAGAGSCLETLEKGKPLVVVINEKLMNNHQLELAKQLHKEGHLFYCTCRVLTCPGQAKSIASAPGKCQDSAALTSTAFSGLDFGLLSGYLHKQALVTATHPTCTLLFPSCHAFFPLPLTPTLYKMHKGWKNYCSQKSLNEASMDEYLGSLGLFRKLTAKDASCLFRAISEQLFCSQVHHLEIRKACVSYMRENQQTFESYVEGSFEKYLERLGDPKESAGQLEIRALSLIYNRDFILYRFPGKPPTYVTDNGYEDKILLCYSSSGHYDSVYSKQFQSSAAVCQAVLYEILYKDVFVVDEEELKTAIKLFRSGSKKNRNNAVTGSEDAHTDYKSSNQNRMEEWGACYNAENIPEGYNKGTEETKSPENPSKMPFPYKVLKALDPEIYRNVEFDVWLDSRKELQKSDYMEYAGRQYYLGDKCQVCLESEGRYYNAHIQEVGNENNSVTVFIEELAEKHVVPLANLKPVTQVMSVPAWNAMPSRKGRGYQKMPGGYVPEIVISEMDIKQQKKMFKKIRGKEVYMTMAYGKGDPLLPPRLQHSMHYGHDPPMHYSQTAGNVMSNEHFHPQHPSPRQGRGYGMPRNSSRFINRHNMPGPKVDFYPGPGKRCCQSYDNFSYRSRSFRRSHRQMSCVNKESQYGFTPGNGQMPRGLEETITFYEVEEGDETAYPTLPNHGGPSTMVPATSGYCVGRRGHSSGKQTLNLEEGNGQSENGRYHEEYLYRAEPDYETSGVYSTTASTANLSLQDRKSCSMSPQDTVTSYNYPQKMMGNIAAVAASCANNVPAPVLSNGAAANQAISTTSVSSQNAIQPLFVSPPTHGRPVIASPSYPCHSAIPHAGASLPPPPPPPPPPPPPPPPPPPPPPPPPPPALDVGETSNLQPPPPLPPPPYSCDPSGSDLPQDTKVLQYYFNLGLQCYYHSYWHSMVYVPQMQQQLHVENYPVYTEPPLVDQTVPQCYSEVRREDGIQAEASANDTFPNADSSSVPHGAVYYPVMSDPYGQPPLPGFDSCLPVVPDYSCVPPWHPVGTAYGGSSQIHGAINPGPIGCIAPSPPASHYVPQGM
# Outline: (§1)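 Values give the average log2 ratio of fragment to vehicle, assessed by unpaired t-test on global-median-normalised Spectronaut label-free quantities. Proteins needed ≥2 unique peptides. HEK293T lysate (495 µg per sample) was treated in triplicate with fragment at 200 µM or vehicle for 3 h and then with Biotin-Ahx-Ub-VS at 0.5 µM final for 1 h. Labelled DUBs were NeutrAvidin-enriched, digested and run by diaPASEF LC-MS/MS.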
# ATXN3 = ATXN3 (UniProt P54252)
# Outline: as §1
# BAP1 = molecular target: T2, BAP1 (UniProt Q92560)
# T2 sequence (whole entry): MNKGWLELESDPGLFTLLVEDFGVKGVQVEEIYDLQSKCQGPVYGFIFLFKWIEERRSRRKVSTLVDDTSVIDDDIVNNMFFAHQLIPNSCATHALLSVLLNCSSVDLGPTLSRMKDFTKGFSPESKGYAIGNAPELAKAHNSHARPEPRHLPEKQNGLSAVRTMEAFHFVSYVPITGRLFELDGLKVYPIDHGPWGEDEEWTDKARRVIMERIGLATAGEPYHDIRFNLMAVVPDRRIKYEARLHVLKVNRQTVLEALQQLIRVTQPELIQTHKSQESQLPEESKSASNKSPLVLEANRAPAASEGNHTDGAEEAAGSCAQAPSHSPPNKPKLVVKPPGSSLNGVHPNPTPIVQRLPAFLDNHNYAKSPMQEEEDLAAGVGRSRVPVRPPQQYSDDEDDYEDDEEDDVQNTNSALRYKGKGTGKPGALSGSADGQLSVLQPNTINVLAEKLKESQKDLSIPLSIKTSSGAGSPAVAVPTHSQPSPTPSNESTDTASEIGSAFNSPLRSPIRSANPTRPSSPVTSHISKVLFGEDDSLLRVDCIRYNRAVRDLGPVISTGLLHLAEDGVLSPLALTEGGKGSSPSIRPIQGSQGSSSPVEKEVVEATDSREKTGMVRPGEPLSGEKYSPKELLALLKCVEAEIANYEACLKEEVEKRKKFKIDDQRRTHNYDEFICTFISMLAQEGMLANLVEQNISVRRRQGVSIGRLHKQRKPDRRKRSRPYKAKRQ
# Outline: as §1
# EIF3F = EIF3F (UniProt O00303)
# Outline: as §1
# EIF3H = EIF3H (UniProt O15372)
# Outline: as §1
# FAM105A = molecular target: T3, FAM105A (UniProt Q9NUU6)
# T3 sequence (whole entry): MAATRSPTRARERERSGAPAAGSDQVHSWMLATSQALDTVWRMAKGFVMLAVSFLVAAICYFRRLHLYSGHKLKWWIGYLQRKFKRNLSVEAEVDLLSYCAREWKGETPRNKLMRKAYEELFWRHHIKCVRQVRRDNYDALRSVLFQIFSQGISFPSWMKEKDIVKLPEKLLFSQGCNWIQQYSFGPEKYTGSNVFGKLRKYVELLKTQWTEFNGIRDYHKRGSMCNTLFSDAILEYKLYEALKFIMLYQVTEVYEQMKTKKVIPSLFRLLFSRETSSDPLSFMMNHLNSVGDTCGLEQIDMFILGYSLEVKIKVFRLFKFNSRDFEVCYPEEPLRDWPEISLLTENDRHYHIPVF
# Outline: as §1
# OTUB1 = OTUB1 (UniProt Q96FW1)
# Outline: as §1
# OTUD4 = molecular target: T4, OTUD4 (UniProt Q01804)
# T4 sequence (whole entry): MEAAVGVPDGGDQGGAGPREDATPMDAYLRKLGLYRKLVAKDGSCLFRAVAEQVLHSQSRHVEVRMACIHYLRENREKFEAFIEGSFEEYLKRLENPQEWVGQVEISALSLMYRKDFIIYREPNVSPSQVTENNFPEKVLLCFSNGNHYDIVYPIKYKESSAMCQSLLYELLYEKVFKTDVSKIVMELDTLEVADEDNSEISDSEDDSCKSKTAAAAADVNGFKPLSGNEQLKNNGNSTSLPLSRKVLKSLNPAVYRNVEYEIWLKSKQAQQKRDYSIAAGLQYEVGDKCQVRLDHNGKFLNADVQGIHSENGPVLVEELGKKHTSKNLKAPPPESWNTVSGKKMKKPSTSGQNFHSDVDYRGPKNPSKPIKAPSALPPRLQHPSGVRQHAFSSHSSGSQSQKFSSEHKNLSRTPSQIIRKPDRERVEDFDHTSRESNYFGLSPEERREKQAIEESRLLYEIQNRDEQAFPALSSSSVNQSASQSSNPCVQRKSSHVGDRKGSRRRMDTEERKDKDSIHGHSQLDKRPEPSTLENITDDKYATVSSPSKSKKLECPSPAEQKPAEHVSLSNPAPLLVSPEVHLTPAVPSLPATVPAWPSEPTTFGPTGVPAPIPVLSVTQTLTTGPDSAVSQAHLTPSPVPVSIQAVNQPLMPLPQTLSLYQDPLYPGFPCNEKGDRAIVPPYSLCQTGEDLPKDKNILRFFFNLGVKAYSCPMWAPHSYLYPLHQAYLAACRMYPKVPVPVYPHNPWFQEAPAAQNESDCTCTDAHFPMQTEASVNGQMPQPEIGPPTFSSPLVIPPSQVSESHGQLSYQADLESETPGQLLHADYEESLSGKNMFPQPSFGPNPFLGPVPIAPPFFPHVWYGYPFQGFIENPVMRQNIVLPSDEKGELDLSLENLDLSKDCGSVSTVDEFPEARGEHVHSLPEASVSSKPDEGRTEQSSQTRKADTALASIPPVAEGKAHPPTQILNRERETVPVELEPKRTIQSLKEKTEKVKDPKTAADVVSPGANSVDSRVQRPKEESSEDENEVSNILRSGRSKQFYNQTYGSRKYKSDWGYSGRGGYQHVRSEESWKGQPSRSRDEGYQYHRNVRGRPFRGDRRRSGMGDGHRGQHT
# Outline: as §1
# OTUD5 = molecular target: T5, OTUD5 (UniProt Q96G74)
# T5 sequence (whole entry): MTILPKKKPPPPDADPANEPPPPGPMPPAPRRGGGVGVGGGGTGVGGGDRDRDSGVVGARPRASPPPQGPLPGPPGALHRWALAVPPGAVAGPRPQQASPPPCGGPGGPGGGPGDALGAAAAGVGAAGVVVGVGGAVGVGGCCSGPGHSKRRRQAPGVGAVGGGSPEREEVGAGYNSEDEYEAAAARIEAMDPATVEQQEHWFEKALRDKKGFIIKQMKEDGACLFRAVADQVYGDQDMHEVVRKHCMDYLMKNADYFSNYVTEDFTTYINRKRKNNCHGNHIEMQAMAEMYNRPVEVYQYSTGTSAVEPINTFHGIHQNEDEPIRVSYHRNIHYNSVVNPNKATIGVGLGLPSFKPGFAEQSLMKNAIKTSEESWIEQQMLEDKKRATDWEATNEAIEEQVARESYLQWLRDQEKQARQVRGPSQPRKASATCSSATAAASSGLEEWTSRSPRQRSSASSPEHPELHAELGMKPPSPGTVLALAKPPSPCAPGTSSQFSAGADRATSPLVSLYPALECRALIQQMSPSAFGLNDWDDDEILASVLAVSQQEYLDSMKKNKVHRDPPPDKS
# Outline: as §1
# EIF3H, sequence (O15372 whole entry): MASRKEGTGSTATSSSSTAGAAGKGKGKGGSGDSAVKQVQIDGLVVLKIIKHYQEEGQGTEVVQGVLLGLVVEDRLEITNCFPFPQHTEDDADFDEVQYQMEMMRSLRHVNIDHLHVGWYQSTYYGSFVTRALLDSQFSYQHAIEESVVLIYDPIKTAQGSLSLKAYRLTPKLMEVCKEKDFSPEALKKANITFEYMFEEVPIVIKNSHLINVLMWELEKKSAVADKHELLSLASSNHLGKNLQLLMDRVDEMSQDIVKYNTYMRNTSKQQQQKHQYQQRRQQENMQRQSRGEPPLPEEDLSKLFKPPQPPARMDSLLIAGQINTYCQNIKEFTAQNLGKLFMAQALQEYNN
# EIF3F, sequence (O00303 whole entry): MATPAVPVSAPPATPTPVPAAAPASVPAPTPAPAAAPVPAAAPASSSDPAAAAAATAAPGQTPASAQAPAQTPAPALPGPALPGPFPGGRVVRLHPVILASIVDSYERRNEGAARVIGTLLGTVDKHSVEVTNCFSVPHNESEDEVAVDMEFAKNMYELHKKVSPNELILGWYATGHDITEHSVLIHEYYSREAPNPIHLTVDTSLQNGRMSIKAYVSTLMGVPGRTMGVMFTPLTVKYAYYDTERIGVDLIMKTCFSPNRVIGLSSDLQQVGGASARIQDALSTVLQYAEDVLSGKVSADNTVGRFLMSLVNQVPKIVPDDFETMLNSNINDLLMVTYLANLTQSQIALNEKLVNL
# ATXN3, sequence (P54252 whole entry): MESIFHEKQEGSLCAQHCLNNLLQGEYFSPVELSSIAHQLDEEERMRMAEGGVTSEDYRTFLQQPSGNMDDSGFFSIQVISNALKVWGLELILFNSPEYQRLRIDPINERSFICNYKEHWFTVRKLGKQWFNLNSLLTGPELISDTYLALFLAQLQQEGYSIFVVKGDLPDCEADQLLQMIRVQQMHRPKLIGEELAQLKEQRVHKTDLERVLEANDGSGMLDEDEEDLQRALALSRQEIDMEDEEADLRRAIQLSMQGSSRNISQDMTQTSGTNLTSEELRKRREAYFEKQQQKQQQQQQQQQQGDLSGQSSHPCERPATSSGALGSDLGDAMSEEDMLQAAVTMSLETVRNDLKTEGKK
# OTUB1, sequence (Q96FW1 whole entry): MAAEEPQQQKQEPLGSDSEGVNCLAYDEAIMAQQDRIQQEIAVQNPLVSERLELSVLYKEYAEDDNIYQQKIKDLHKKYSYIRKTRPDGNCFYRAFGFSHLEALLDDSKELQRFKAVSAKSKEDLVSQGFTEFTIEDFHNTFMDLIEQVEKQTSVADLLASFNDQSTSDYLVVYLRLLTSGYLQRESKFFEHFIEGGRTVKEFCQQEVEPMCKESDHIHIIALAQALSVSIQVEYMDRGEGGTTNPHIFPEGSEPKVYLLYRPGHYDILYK
compound,measurement,setting,value
CNC(=O)C1(NC(=O)CCl)CCCCC1,log2 ratio of Biotin-Ahx-Ub-VS probe labelling,ALG13,-1.06
same,log2 ratio of Biotin-Ahx-Ub-VS probe labelling,ATXN3,-0.161
same,log2 ratio of Biotin-Ahx-Ub-VS probe labelling,BAP1,-1.12 (active)
same,log2 ratio of Biotin-Ahx-Ub-VS probe labelling,EIF3F,-0.192
same,log2 ratio of Biotin-Ahx-Ub-VS probe labelling,EIF3H,0.0858
same,log2 ratio of Biotin-Ahx-Ub-VS probe labelling,FAM105A,-0.00491
same,log2 ratio of Biotin-Ahx-Ub-VS probe labelling,OTUB1,0.0146
same,log2 ratio of Biotin-Ahx-Ub-VS probe labelling,OTUD4,-0.439
same,log2 ratio of Biotin-Ahx-Ub-VS probe labelling,OTUD5,-0.0782
